Values quoted from earlier work in PubChem BioAssay AID977610.
The campaign covered roughly 3,600 compounds. About 3,600 (100%) were called active. The limit is not given here; nearly all actives have Ki up to about 18000 µM. So high a share suggests a set chosen from earlier hits. Some of the results follow. Numbered stars: 1 amine (or outer) side, 2 acyl side, 3 side chain; on linkers, the order of the positions; unused ones are H or OH. Bridge positions count the residues as written; N and C are the ends. Where a SMILES comes first, the peptide text is derived from it. Square brackets hold non-standard residues; d marks the D form. Peptide text beside a SMILES is read from it. [ ]: non-standard residue; d: D form. The star is where a group is joined. X2 = CC[C@H](C)[C@H](N[*:1])c1cnnn1[C@@H](C)C(=O)[*:2]; X1 = C[C@@H](C(=O)[*:2])n1cc([C@@H]2CCCN2[*:1])nn1; Orn(CH(NH2)2) = NC(N)NCCC[C@H](N)C(=O)O; Cbz = O=C(OCc1ccccc1)*; Dap = NC[C@H](N)C(=O)O; Nlys = NCCCCNCC(=O)O

Experiment: PubChem AID 977610
Conditions: PDB protein-ligand complexes, literature Ki

In the case of CC(C)(C)OC(=O)N[C@H](C(=O)NO)c1ccc(-n2cccn2)cc1, the Ki (protein: M1 family aminopeptidase A-M1, PDB entry 4r5t) is given as 0.8 µM (active) and the Ki (protein: M17 leucyl aminopeptidase A-M17, PDB entry 4r6t) is given as 0.03 µM (active).

In the case of CC(C)(C)C(=O)N[C@@H](C(=O)NO)c1ccc(-n2cccn2)cc1, the Ki (protein: M1 family aminopeptidase A-M1, PDB entry 4r5v) is listed as 0.7 µM (active).

For CCOC(=O)c1cc(C#N)c(N2CCC(C(=O)NS(=O)(=O)Cc3ccccc3)CC2)nc1C, the Ki (protein: P2Y12R, PDB entry 4ntj) is given as 0.0439 µM (active).

In the case of CC(C[P+](O)(O)O)C(=O)O (stereo not given), the Ki (protein: PHOSPHO-2-DEHYDRO-3-DEOXYHEPTONATE ALDOLASE DAH7PS, PDB entry 4uma) is listed as 3.9 µM (active).

In the case of CC(C)C[C@H](NC(=O)OCc1ccccc1)C(=O)N[C@@H](Cc1ccccc1)C(=O)N[C@H](C=O)CCC(=O)N(C)C (Cbz-Leu-Phe-Glu(NMe2)-aldehyde), the Ki (protein: Genome polyprotein, PDB entry 4imz) is given as 0.12 µM (active).

For CC(=O)NC[C@@H](C=O)NC(=O)[C@H](Cc1ccccc1)NC(=O)[C@H](CC(C)C)NC(=O)OCc1ccccc1 (Cbz-Leu-Phe-[Dap](Ac)-aldehyde), the Ki (protein: 3C-like protease, PDB entry 4imq) is listed as 1.5 µM (active).

In the case of CC(C)C[C@H](NC(=O)[C@H](C)NC(=O)OCc1ccccc1)C(=O)N[C@@H](CCC(=O)N(C)C)C(=O)O (Cbz-Ala-Leu-Glu(NMe2)-OH), the Ki (protein: Genome polyprotein, PDB entry 4inh) is given as 0.56 µM (active).

In the case of COc1cc([C@@H]2Nc3ccc(C(N)N)cc3[C@H]3c4ccccc4C[C@H]32)c(-c2ccc(C(=O)O)cc2)cc1O, the Ki (protein: Factor VII, PDB entry 4ish) is listed as 0.0019 µM (active).

In the case of CC(=O)N[C@H]1CNC[C@H](O)[C@@H](O)[C@@H]1O, the Ki (protein: Beta-hexosaminidase 1, PDB entry 4mss) is given as 0.4 µM (active).

In the case of COc1cc2c(c(OC)c1OC)-c1ccc(OC)c(=O)cc1[C@@H](NC(C)=O)CC2, the Ki (protein: Tubulin, PDB entry 4o2b) is given as 1.8 µM (active).

In the case of CC[C@H](C)[C@@H]1NC(=O)[C@@H]2CCCN2C(=O)[C@@H]2CCCN2C(=O)[C@H]([C@@H](C)CC)NC(=O)[C@H](CO)NC(=O)CN(CCCCN)C(=O)[C@H]([C@@H](C)O)NC(=O)[C@@H](NC(=O)[C@H](CCCNC(N)N)NC(=O)CN)CSSC[C@@H](C(=O)N[C@@H](Cc2ccccc2)C(=O)O)NC1=O (H-G[Orn(CH(NH2)2)]CT[Nlys]SIPPICF-OH; disulfide 3-11), the Ki (protein: Cationic trypsin, PDB entry 4hgc) is given as 0.0001 µM (active).

For NCCCC[C@@H]1NC(=O)[C@H](CCC(N)=O)NC(=O)[C@H](Cc2ccc(O)cc2)NC(=O)[C@@H](NC(=O)[C@H](Cc2cccc3ccccc23)NC(=O)[C@H](CCCNC(N)N)NC(=O)[C@@H](N)CCCNC(N)N)CSSC[C@@H](C(=O)N[C@@H](CCCNC(N)N)C(=O)NCC(=O)N2CCC[C@@H]2C(=O)O)NC(=O)[C@H](CCCNC(N)=O)NC(=O)[C@H](CCCNC(N)N)NC(=O)[C@H](Cc2ccc(O)cc2)NC(=O)[C@@H]2CCCN2C(=O)[C@H]2CCCN2C1=O, the Ki (protein: C-X-C chemokine receptor type 4, Lysozyme Chimera(CXCR4-3), PDB entry 3oe0) is listed as 0.0025 µM (active).

In the case of CC[C@H](C)[C@@H]1NC(=O)[C@H](C)n2cc(nn2)[C@@H]2CCCN2C(=O)[C@H]([C@@H](C)CC)NC(=O)[C@H](CO)NC(=O)[C@H](CCCCN)NC(=O)[C@H]([C@@H](C)O)NC(=O)[C@@H](NC(=O)[C@H](CCCNC(N)N)NC(=O)CN)CSSC[C@@H](C(=O)N[C@@H](Cc2ccccc2)C(=O)O)NC1=O (H-G[Orn(CH(NH2)2)]CTKSI[X1]ICF-OH; disulfide 3-10), the Ki (protein: bovine CATIONIC TRYPSIN, PDB entry 4abi) is given as 0.0063 µM (active).

For CC[C@H](C)[C@@H]1NC(=O)[C@@H]2CCCN2C(=O)[C@@H]2CCCN2C(=O)[C@H]([C@@H](C)CC)NC(=O)[C@H](CO)NC(=O)[C@H](CCCCN)NC(=O)[C@H]([C@@H](C)O)NC(=O)[C@@H]2CSSC[C@H](NC1=O)C(=O)N[C@@H](Cc1ccccc1)C(=O)N1CCC[C@H]1C(=O)N[C@@H](CC(=O)O)C(=O)NCC(=O)N[C@@H](CCCNC(N)N)C(=O)N2, the Ki (protein: bovine ?-trypsin, PDB entry 1sfi) is listed as 0.0001 µM (active).

In the case of CC[C@H](C)[C@@H]1NC(=O)[C@@H]2CCCN2C(=O)[C@H](C)n2nncc2[C@H]([C@@H](C)CC)NC(=O)[C@H](CO)NC(=O)[C@H](CCCCN)NC(=O)[C@H]([C@@H](C)O)NC(=O)[C@@H](NC(=O)[C@@H](N)CCCNC(N)N)CSSC[C@@H](C(=O)N[C@@H](Cc2ccccc2)C(=O)O)NC1=O (H-[Orn(CH(NH2)2)]CTKS[X2]PICF-OH; disulfide 2-9), the Ki (protein: bovine CATIONIC TRYPSIN, PDB entry 4abj) is given as 0.034 µM (active).

In the case of NC(=O)[C@H](CCC(=O)O)NC(=O)[C@H](CCC(=O)O)NC(=O)[C@H](Cc1cc(-c2ccccc2)no1)C[P+](O)(O)c1ccc(Br)cc1, the Ki (protein: Macrophage metalloelastase (F171D mutation), PDB entry 4gr3) is listed as 0.0155 µM (active).

For NC(=O)[C@H](CCC(=O)O)NC(=O)[C@H](CCC(=O)O)NC(=O)[C@H](Cc1cc(-c2ccc(-c3cccc(Cl)c3)cc2)no1)C[P+](O)(O)c1ccc(Br)cc1, the Ki (protein: Macrophage metalloelastase (F171D mutation), PDB entry 4gql) is listed as 0.00026 µM (active).

For OC[C@@]1(F)OC[C@H](O)[C@@H](O)[C@@H]1O, the Ki (protein: ALPHA-1,4-GLUCAN LYASE ISOZYME 1, PDB entry 4amx) is given as 6500 µM (active).

For OC[C@]1(F)OC[C@H](O)[C@@H](O)[C@@H]1O, the Ki (protein: ALPHA-1,4-GLUCAN LYASE ISOZYME 1, PDB entry 4amw) is given as 28300 µM (active).

In the case of NC1NN=C(S(N)(=O)=O)S1 (stereo not given), the Ki (protein: human carbonic anhydrase II, PDB entry 2hnc) is listed as 0.06 µM (active).

For C[C@@H]1C[C@H]2[C@@H]3CCC4=CC(=O)C=C[C@]4(C)[C@@]3(Cl)[C@@H](O)C[C@]2(C)[C@@]1(OC(=O)c1ccco1)C(O)CCl (stereo not given in full), the Ki (protein: Glucocorticoid receptor GR LBD, PDB entry 4p6w) is listed as 0.0007 µM (active).

In the case of Nc1[nH]c(N)c2ccccc12, the Ki (protein: PDE10A2, PDB entry 4llj) is given as 380 µM (active).

For CCNC(=O)CN[C@@H](C(=O)N1CC[C@H]1C(=O)NCc1ccc(C(N)N)cc1)C1CCCCC1, the Ki (protein: THROMBIN, PDB entry 4baq) is listed as 0.00098 µM (active).

For CCCNC(=O)CN[C@@H](C(=O)N1CC[C@H]1C(=O)NCc1ccc(C(N)N)cc1)C1CCCCC1, the Ki (protein: THROMBIN, PDB entry 4bak) is given as 0.00122 µM (active).
